From PubChem
This is a sample that favours compounds with a hit; in the whole collection about 3.1% have one here.
A549 viability: Nrf2 qHTS screen for inhibitors: counterscreen for cytotoxicity; A549 ARE-Fluc cells, CellTiter-Fluor viability, 18-24 h; Potency, µM (series often up to 46 µM), for inactives: at the highest dose activity change, negative = cytotoxicity, actives largely listed as inhibitors; 390,000 tested, 0.16% active; note: % is set by controls: 0 for no effect and ±100 for the full control effect
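Cytotoxicity counterscreen: CellTiter-Fluor fluorescence was measured in A549 ARE_Fluc cells after 18-24 h of compound exposure in a concentration series. The subsequent BugLite luminescent read reports ARE-luciferase activity.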
Nrf2 block: Nrf2 qHTS screen for inhibitors; A549 ARE-Fluc reporter, luciferase luminescence, 18-24 h; Potency, µM (top dose mostly 46 µM), for the others: at the highest dose activity change, negative = inhibition, hits mostly inhibitors; 360,000 tested, 2.1% active; note: % is set by controls: 0 for no effect and ±100 for the full control effect; nearly all actives have a fitted effect of over 60% in size
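Two sequential reads on A549 ARE_Fluc cells exposed to compound for 18-24 h: a CellTiter-Fluor fluorescence read for viability, then a luciferase luminescence read for Nrf2/ARE activity.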
Mito fusion yeast: qHTS Assay for Small Molecule Inhibitors of Mitochondrial Division or Activators of Mitochondrial Fusion | S. cerevisiae fusion-defective mutant growth rescue, CellTiterGlo 48 h | Potency, µM (series often up to 46.1 µM), for the others: top-dose growth rescue (activation), most hits filed as activators | 320,000 tested, 0.23% active | AID 485298, 2010; note: % of control where 0% means no effect; nearly all actives have a fitted effect of over 45% in size
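Read-out: ATP-based luminescence (CellTiterGlo, 10 min ambient) reporting growth of fusion-defective ts yeast after 48 hours at 37C on glycerol/ethanol YPEG medium in the presence of compound.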
IDH1 R132H inh: qHTS for Inhibitors of mutant isocitrate dehydrogenase 1 (IDH1): qHTS; IDH1-R132H enzyme, NADPH consumption, diaphorase/resazurin fluorescence; 390,000 tested, 0.093% active; Potency, µM (top dose mostly 76.6 µM), for inactives: at the top dose activity change, negative = inhibition, actives largely listed as inhibitors; note: % is set by controls: 0 for no effect and ±100 for the full control effect; nearly all actives have a fitted effect of over 65% in size
Target sequence (O75874 whole entry R132H, stated change not applied): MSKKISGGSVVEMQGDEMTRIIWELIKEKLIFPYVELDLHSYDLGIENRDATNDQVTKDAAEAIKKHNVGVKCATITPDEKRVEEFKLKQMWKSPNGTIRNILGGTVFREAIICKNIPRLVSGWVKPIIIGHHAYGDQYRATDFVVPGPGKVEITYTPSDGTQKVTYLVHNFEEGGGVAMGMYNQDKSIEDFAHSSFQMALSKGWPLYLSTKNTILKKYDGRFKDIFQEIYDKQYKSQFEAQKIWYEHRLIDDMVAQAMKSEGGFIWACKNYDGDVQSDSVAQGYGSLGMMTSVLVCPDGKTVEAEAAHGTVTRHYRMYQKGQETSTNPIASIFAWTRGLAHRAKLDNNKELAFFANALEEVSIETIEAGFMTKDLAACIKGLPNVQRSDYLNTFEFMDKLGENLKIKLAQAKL
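IDH1-R132H (0.5 ug/mL dispensed) in pH 7.5 Tris buffer was preincubated 30 min with compound, then given a substrate mix of 0.016 mM NADPH and 2 mM alpha-KG for 80 min at room temperature; remaining NADPH was read by diaphorase/resazurin fluorescence.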
TrxR1 substrate: qHTS Assay for Substrates of Mammalian Selenoprotein Thioredoxin Reductase 1 (TrxR1): qHTS; AID 588456, 2011; Potency, µM (doses to about 114 µM), for the others: at the top dose activity change, negative = substrate turnover; purified TrxR1 substrate turnover, NADPH consumption readout; 390,000 tested, 0.01% active; Thioredoxin reductase 1, cytoplasmic (Rattus norvegicus), O89049; note: % is set by controls: 0 for no effect and ±100 for the full control effect; nearly all actives have a fitted effect of over 50% in size
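Rat TrxR1, dispensed at 90 nM, was prereduced with 400 uM NADPH (final) for 5 min at ~22 deg C, then incubated with compound 15 min before 400 uM selenite. A first-read NADPH fluorescence drop versus no-compound background flagged substrates.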
rTrxR1 inhibitor: qHTS Assay for Inhibitors of Mammalian Selenoprotein Thioredoxin Reductase 1 (TrxR1): qHTS; Thioredoxin reductase 1, cytoplasmic (Rattus norvegicus), O89049; recombinant rTrxR1, NADPH fluorescence consumption, selenite substrate; Potency, µM (doses to about 114 µM), without a hit: at the highest dose activity change, negative = inhibition, usual class: inhibitors; 390,000 tested, 1% active; AID 588453, 2011; note: % is set by controls: 0 for no effect and ±100 for the full control effect; nearly all actives have a fitted effect of over 65% in size
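Rat TrxR1 (90 nM in the dispensed reagent) was pre-reduced with 400 uM NADPH for 5 min at room temperature, then incubated with compound for 15 min. After 400 uM selenite was added, NADPH fluorescence (Ex 340/Em 450 nm) was followed for 8 min.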
* = called active by the depositor; ? = inconclusive; · = no result given; ! = a repeat was not active; [ ] = another dose, or the depositor's remark. Calls come from the whole dose curve; as a rule, active = well fitted curve in the direction sought with a large enough effect; inconclusive = small, poorly fitted or top-dose-only effect, or another doubt; inactive = no such curve, though single readings can be large; an effect the other way counts as inactive or inconclusive. Potency is the fitted concentration of half-maximal effect.

SMILES | A549 viability | Nrf2 block | Mito fusion yeast | IDH1 R132H inh | TrxR1 substrate | rTrxR1 inhibitor
CC[C@@]1(O)C(=O)OCc2c1cc1n(c2=O)Cc2cc3c(NC(=O)CN)cccc3nc2-1 | -7.6% | 2.59µM* | 6.0% | 3.7% | 84.2% | 10.4%[57.1 µM]
COc1ccc(CN2CCN(c3ncnc4sc5c(c34)CCCC5)CC2)cc1F | -18.9% | 10.3µM* | · | · | -2.9% | -8.8%
O=C1CN=C(c2ccccc2Cl)c2cc(Cl)ccc2N1Cc1cccc(Cl)c1 | ? | · | · | 3.2% | -4.7%[57.1 µM] | 25.8%[57.1 µM]
Cc1cc(-n2c(/C=C/c3cccs3)nc3ccccc3c2=O)ccc1Br | -2.6% | · | · | -5.4% | -3.6%[57.1 µM] | 1.6%[57.1 µM]
CCc1ccc(-n2nc(C)c3c2NC(=O)CSC3c2ccc(OC)cc2OC)cc1 (configuration not stated) | -2.3% | -9.7% | · | · | -8.0% | 1.4%
CC(=O)OC(C)(C)/C=C/C(=O)C(C)(O)C1C(O)CC2(C)C3CC=C4C(CC(O)C(=O)C4(C)C)C3(C)C(=O)CC12C (configuration not stated) | 2.91µM* | ? | · | 3.5% | 9.2%[57.1 µM] | 7.9%[11.4 µM]
Cc1nccc2c1[nH]c1ccc(Br)cc12 | -3.1% | -7.1% | -8.2% | -12.9% | 1.2% | 1.8%
Cc1ccc(NC(=O)COc2ccc(-c3nn(C)c(=O)c4ccccc34)cc2)c(C)c1 | -15.4% | 18.4µM* | · | · | 4.9% | 11.6%
O=C(CC1CCCCC1)N1CCC(c2nc(-c3ccc(S(=O)(=O)N4CCCC4)cc3)no2)CC1 | -22.4% | 20.6µM* | 1.2% | 7.5% | 7.6% | 27.8%
COc1ccc2c(c1)[nH]c1c(C)nccc12 | -7.4% | 23.1µM* | -6.5% | -9.5% | 196.0% | 8.1%
COc1ccc(-c2nc(CN3C(=O)CN=C(c4ccccc4)c4ccccc43)c(C)o2)cc1OC | -1.5% | -16.2% | · | 0.0% | -3.4% | 4.5%
C[C@]12CCC3C(CC[C@H]4CC(O)CC[C@]34C)C1CC/C2=N/NC(=O)c1ccncc1 (some centres not stated) | -5.3% | ? | -31.5% | -11.5% | -0.7% | -6.4%
CCC1(OC(=O)CN)C(=O)OCc2c1cc1n(c2=O)Cc2cc3ccccc3nc2-1 (configuration not stated) | ? | 0.581µM* | 0.794µM* | 0.5% | 371.5%[57.1 µM] | 65.6%[57.1 µM]
Cc1ccc(NC(=O)C2CCCN2S(=O)(=O)c2ccc3c(c2)CCCC(=O)N3)cc1Cl (configuration not stated) | -0.5% | ? | · | 4.4% | 2.4%[57.1 µM] | 7.0%[57.1 µM]
NC(=O)CI | · | · | -37.2% | · | 3.1%[57.1 µM] | 0.6%[57.1 µM]
Nc1c(C(=O)Nc2ccc(Cl)cc2)sc2nc3c(cc12)N1CCC3CC1 | -5.2% | ? | · | -3.0% | 61.0% | 29.3%
N[C@@H](Cc1cc(I)c(O)c(I)c1)C(=O)O | -3.9% | 0.4% | 0.9% | 3.7% | -3.3% | 12.6µM*
CCC(COC(=O)c1cc(OC)c(OC)c(OC)c1)(c1ccccc1)N(C)C (configuration not stated) | 0.5% | 20.6µM*! | -1.1% | 9.7% | 0.7% | 25.1%
COc1ccc(CCNC(=O)c2cnc3sc(N4CCCCCC4)nn3c2=O)cc1 | -8.4% | ? | · | -4.4% | 88.2% | -3.6%
NC(Cc1cc(O)c(O)cc1O)C(=O)O (configuration not stated) | · | · | -7.8% | · | 8.9%[57.1 µM] | 10.6µM*
CN1CC[C@@]2(C)c3cc(O)ccc3N(C)C12 (some centres not stated) | · | · | ? | · | 1.2%[57.1 µM] | 15.7%
C=CC[C@H](CC(=O)N(CCO)Cc1ccccc1)C(=O)NC[C@H](OC(=O)[C@@H](CC=C)CC(=O)OC(C)(C)C)c1ccccc1 | ? | 18.4µM* | · | -3.8% | -16.4% | -1.0%
